# Test results taken from the supplement of paper PMC8728848.
# The sample as a whole holds a higher share of the strongest signals than the screen did.
# B1: GS7807I-bvu-563-22-563 (Bacteroides vulgatus) (protein)
# chain: IFSSCTDDFEKLNTSNIQVDPADLPFAAQCTEPMTYCYPPQQNMFQFWTNLTIDLYGGYFMTPNGNFTNGDMGENRGHSGGMYENYYLHIFNNTRRIIAQCDASGERGLSGVMRIVQAYGTLMTTDAYGPIPYSSILSGENEVYFEFDSQKDLYKAMLEDLSTAITDISAMGADEIAKLKSFDCWCNGDKDLWVKIANTMKLRMALRLSKRETEAGNAGMNLKAIATEAAQNTLATVNKDILIDKSLENEMWLMFNWGDCGFNANLVTIMSGTKDPRQPLYMTLNTGDIKNEAGTTTVAANSQYLGIRFASGLPAKPNSWGNFSGWIQGNNGSSYSMPLPIMKAAEAYFLLAEAKLRWDIGSESVKNLYENGIRVSMTNELAYRGAYAGIKEYPEGAVDAYINGTSTQIDYTDPIKAELSTPAVNKLSVKWDESASNEEKLERIITQKWLALFPLSTEGWAEQRRTGYPRFFPAFVNESNGAVNTEEGVRRVIYSSQAYDANAKGVEGGIKLLDEENSSKFGISGDKGGTHLWWDNADKGNF
# Assays:
# Assay in all cases: glycan array binding signal (z-score within array); higher = stronger binding
# Settings in all cases: glycan notation: IUPAC condensed, linker removed
# [1] = target: Fuc(a1-2)Gal(b1-3)GlcNAc(b1-2)Man(a1-3)[Fuc(a1-2)Gal(b1-3)GlcNAc(b1-2)Man(a1-6)]Man(b1-4)GlcNAc(b1-4)GlcNAc
# Procedure, shortened: (§1)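 Glycan array data were curated from 3228 arrays in the Consortium for Functional Glycomics database and kept only where the protein sequence was available. Glycan names were converted to IUPAC-condensed notation, and columns mapping to the same glycan were averaged. The binding signal is a within-array Z-score, averaged across arrays of the same protein sequence at different concentrations or buffers and across linkers. Negative Z-scores can be read as non-binding.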
# [2] = target: Fuc(a1-2)Gal(b1-3)GlcNAc(b1-3)[Neu5Ac(a2-6)Gal(b1-4)GlcNAc(b1-6)]Gal(b1-4)Glc
# Procedure, shortened: as §1
# [3] = target: Fuc(a1-2)Gal(b1-3)[Fuc(a1-4)]GlcNAc(b1-3)[Gal(b1-4)GlcNAc(b1-6)]Gal(b1-4)Glc
# Procedure, shortened: as §1
# [4] = target: Fuc(a1-2)[Gal(a1-3)]Gal(b1-3)GlcNAc(b1-2)Man(a1-3)[Fuc(a1-2)[Gal(a1-3)]Gal(b1-3)GlcNAc(b1-2)Man(a1-6)]Man(b1-4)GlcNAc(b1-4)[Fuc(a1-6)]GlcNAc
# Procedure, shortened: as §1
# [5] = target: Fuc(a1-2)[Gal(a1-3)]Gal(b1-3)GlcNAc(b1-6)GalNAc
# Procedure, shortened: as §1
# [6] = target: Fuc(a1-2)[GalNAc(a1-3)]Gal(b1-4)GlcNAc(b1-2)Man(a1-3)[Fuc(a1-2)[GalNAc(a1-3)]Gal(b1-4)GlcNAc(b1-2)Man(a1-6)]Man(b1-4)GlcNAc(b1-4)GlcNAc
# Procedure, shortened: as §1
# [7] = target: Fuc(a1-3)[Gal3S(b1-4)]GlcNAc
# Procedure, shortened: as §1
# [8] = target: Fuc(a1-3)[Gal3S(b1-4)]GlcNAc6S
# Procedure, shortened: as §1
# [9] = target: Gal(a1-3)Gal(b1-4)GlcNAc(b1-3)GalNAc
# Procedure, shortened: as §1
# [10] = target: Gal(a1-3)Gal(b1-4)[Fuc(a1-3)]GlcNAc(b1-2)Man(a1-3)[Gal(a1-3)Gal(b1-4)[Fuc(a1-3)]GlcNAc(b1-2)Man(a1-6)]Man(b1-4)GlcNAc(b1-4)GlcNAc
# Procedure, shortened: as §1
# [11] = target: Gal(a1-3)[Gal(a1-4)]Gal(b1-4)GlcNAc
# Procedure, shortened: as §1
# Gal(a1-4)Gal(b1-4)GlcNAc = target: Gal(a1-4)Gal(b1-4)GlcNAc
# Procedure, shortened: as §1
# [12] = target: Gal(a1-4)Gal(b1-4)GlcNAc(b1-2)Man(a1-3)[Gal(a1-4)Gal(b1-4)GlcNAc(b1-2)Man(a1-6)]Man(b1-4)GlcNAc(b1-4)GlcNAc
# Procedure, shortened: as §1
# [13] = target: Gal(b1-3)GlcNAc(b1-2)Man(a1-3)[GlcNAc(b1-4)][Gal(b1-3)GlcNAc(b1-2)Man(a1-6)]Man(b1-4)GlcNAc(b1-4)GlcNAc
# Procedure, shortened: as §1
# [14] = target: Gal(b1-3)GlcNAc(b1-3)Gal(b1-4)Glc
# Procedure, shortened: as §1
# [15] = target: Gal(b1-3)GlcNAc(b1-3)Gal(b1-4)[Fuc(a1-3)]GlcNAc
# Procedure, shortened: as §1
# [16] = target: Gal(b1-3)[Fuc(a1-4)]GlcNAc(b1-6)GalNAc
# Procedure, shortened: as §1
# [17] = target: Gal(b1-3)[GlcNAc(b1-6)]GalNAc
# Procedure, shortened: as §1
# [18] = target: Gal(b1-3)[Neu5Ac(a2-6)]GalNAc
# Procedure, shortened: as §1
# [19] = target: Gal(b1-4)GlcNAc(b1-2)[Gal(b1-4)GlcNAc(b1-6)]Man(a1-6)[Gal(b1-4)GlcNAc(b1-2)Man(a1-3)]Man(b1-4)GlcNAc(b1-4)[Fuc(a1-6)]GlcNAc
# Procedure, shortened: as §1
# [20] = target: Gal(b1-4)GlcNAc(b1-3)Gal(b1-4)GlcNAc(b1-2)[Gal(b1-4)GlcNAc(b1-3)Gal(b1-4)GlcNAc(b1-6)]Man(a1-6)[Gal(b1-4)GlcNAc(b1-3)Gal(b1-4)GlcNAc(b1-2)Man(a1-3)]Man(b1-4)GlcNAc(b1-4)[Fuc(a1-6)]GlcNAc
# Procedure, shortened: as §1
# [21] = target: Gal(b1-4)GlcNAc(b1-3)Gal(b1-4)GlcNAc(b1-3)Gal(b1-4)GlcNAc(b1-3)Gal(b1-4)GlcNAc(b1-2)Man(a1-3)[Gal(b1-4)GlcNAc(b1-3)Gal(b1-4)GlcNAc(b1-3)Gal(b1-4)GlcNAc(b1-3)Gal(b1-4)GlcNAc(b1-2)Man(a1-6)]Man(b1-4)GlcNAc(b1-4)[Fuc(a1-6)]GlcNAc
# Procedure, shortened: as §1
# Gal3S(b1-3)GlcNAc = target: Gal3S(b1-3)GlcNAc
# Procedure, shortened: as §1
# [22] = target: Gal3S(b1-4)[Fuc(a1-3)]GlcNAc
# Procedure, shortened: as §1
# Glc(b1-4)Glc = target: Glc(b1-4)Glc
# Procedure, shortened: as §1
# [23] = target: GlcNAc(a1-4)Gal(b1-4)GlcNAc(b1-3)Gal(b1-4)[Fuc(a1-3)]GlcNAc(b1-3)Gal(b1-4)[Fuc(a1-3)]GlcNAc
# Procedure, shortened: as §1
# [24] = target: GlcNAc(b1-2)Gal(b1-3)GalNAc
# Procedure, shortened: as §1
# [25] = target: GlcNAc(b1-2)Man(a1-3)[GlcNAc(b1-2)Man(a1-6)]Man(b1-4)GlcNAc(b1-4)GlcNAc
# Procedure, shortened: as §1
# [26] = target: GlcNAc(b1-2)[GlcNAc(b1-4)]Man(a1-3)[GlcNAc(b1-4)][GlcNAc(b1-2)[GlcNAc(b1-6)]Man(a1-6)]Man(b1-4)GlcNAc(b1-4)[Fuc(a1-6)]GlcNAc
# Procedure, shortened: as §1
# [27] = target: GlcNAc(b1-3)Gal(b1-4)GlcNAc(b1-3)Gal(b1-4)GlcNAc(b1-2)Man(a1-3)[GlcNAc(b1-3)Gal(b1-4)GlcNAc(b1-3)Gal(b1-4)GlcNAc(b1-2)Man(a1-6)]Man(b1-4)GlcNAc(b1-4)GlcNAc
# Procedure, shortened: as §1
# [28] = target: GlcNAc(b1-3)Gal(b1-4)GlcNAc(b1-3)Gal(b1-4)GlcNAc(b1-3)Gal(b1-4)GlcNAc(b1-2)[GlcNAc(b1-3)Gal(b1-4)GlcNAc(b1-3)Gal(b1-4)GlcNAc(b1-3)Gal(b1-4)GlcNAc(b1-6)]Man(a1-6)[GlcNAc(b1-3)Gal(b1-4)GlcNAc(b1-3)Gal(b1-4)GlcNAc(b1-3)Gal(b1-4)GlcNAc(b1-2)Man(a1-3)]Man(b1-4)GlcNAc(b1-4)[Fuc(a1-6)]GlcNAc
# Procedure, shortened: as §1
# [29] = target: GlcNAc(b1-4)GlcNAc(b1-4)GlcNAc(b1-4)GlcNAc(b1-4)GlcNAc
# Procedure, shortened: as §1
# [30] = target: Man(a1-3)[Man(a1-6)]Man(b1-4)GlcNAc(b1-4)GlcNAc
# Procedure, shortened: as §1
# [31] = target: Neu5Ac(a2-3)Gal(b1-3)[GlcNAc(b1-6)]GalNAc
# Procedure, shortened: as §1
# Neu5Ac(a2-3)Gal(b1-4)Glc = target: Neu5Ac(a2-3)Gal(b1-4)Glc
# Procedure, shortened: as §1
# [32] = target: Neu5Ac(a2-3)Gal(b1-4)GlcNAc(b1-2)Man
# Procedure, shortened: as §1
# [33] = target: Neu5Ac(a2-3)Gal(b1-4)GlcNAc(b1-6)[Neu5Ac(a2-3)Gal(b1-3)]GalNAc
# Procedure, shortened: as §1
# [34] = target: Neu5Ac(a2-3)Gal(b1-4)[Fuc(a1-3)]GlcNAc(b1-3)GalNAc
# Procedure, shortened: as §1
# [35] = target: Neu5Ac(a2-6)Gal(b1-4)GlcNAc(b1-2)Man(a1-6)[Gal(b1-4)GlcNAc(b1-2)Man(a1-3)]Man(b1-4)GlcNAc(b1-4)GlcNAc
# Procedure, shortened: as §1
# [36] = target: Neu5Ac(a2-6)Gal(b1-4)GlcNAc(b1-3)Gal(b1-3)GlcNAc
# Procedure, shortened: as §1
# [37] = target: Neu5Ac(b2-6)Gal(b1-4)GlcNAc
# Procedure, shortened: as §1
binder,measurement,setting,value
B1,glycan array binding signal (z-score),[1],4.25
same,glycan array binding signal (z-score),[2],-0.639
same,glycan array binding signal (z-score),[3],-0.806
same,glycan array binding signal (z-score),[4],-0.026
same,glycan array binding signal (z-score),[5],0.231
same,glycan array binding signal (z-score),[6],0.159
same,glycan array binding signal (z-score),[7],0.384
same,glycan array binding signal (z-score),[8],0.755
same,glycan array binding signal (z-score),[9],-1.06
same,glycan array binding signal (z-score),[10],3.63
same,glycan array binding signal (z-score),[11],0.09
same,glycan array binding signal (z-score),Gal(a1-4)Gal(b1-4)GlcNAc,0.073
same,glycan array binding signal (z-score),[12],2.76
same,glycan array binding signal (z-score),[13],3.75
same,glycan array binding signal (z-score),[14],-1.02
same,glycan array binding signal (z-score),[15],-0.396
same,glycan array binding signal (z-score),[16],-0.343
same,glycan array binding signal (z-score),[17],-0.484
same,glycan array binding signal (z-score),[18],0.238
same,glycan array binding signal (z-score),[19],-0.297
same,glycan array binding signal (z-score),[20],2.61
same,glycan array binding signal (z-score),[21],3.21
same,glycan array binding signal (z-score),Gal3S(b1-3)GlcNAc,1.03
same,glycan array binding signal (z-score),[22],0.875
same,glycan array binding signal (z-score),Glc(b1-4)Glc,-0.567
same,glycan array binding signal (z-score),[23],2.71
same,glycan array binding signal (z-score),[24],0.388
same,glycan array binding signal (z-score),[25],-0.694
same,glycan array binding signal (z-score),[26],-1.04
same,glycan array binding signal (z-score),[27],2.79
same,glycan array binding signal (z-score),[28],3.79
same,glycan array binding signal (z-score),[29],-0.951
same,glycan array binding signal (z-score),[30],-0.233
same,glycan array binding signal (z-score),[31],0.671
same,glycan array binding signal (z-score),Neu5Ac(a2-3)Gal(b1-4)Glc,0.689
same,glycan array binding signal (z-score),[32],2.84
same,glycan array binding signal (z-score),[33],-0.221
same,glycan array binding signal (z-score),[34],5.03
same,glycan array binding signal (z-score),[35],1.71
same,glycan array binding signal (z-score),[36],-0.945
same,glycan array binding signal (z-score),[37],-0.47
